GRIN3A LBD mod: modulates the human NR3A ligand-binding domain. Tm shift relative to glycine control, % at 25 µM. NR3A LBD differential scanning fluorimetry, Tm shift; 0% = protein alone, 100% = glycine-bound protein. AID 1259313. 340,000 tested, 2.5% active;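 active = melting temperature shift of at least 10% of the positive control shift, at one fixed dose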
FAS TE block: FAS thioesterase (human) inhibition. inhibition, % at 15 µM. recombinant FAS-TE, OMFH fluorogenic substrate, fluorescence endpoint. 360,000 tested, 0.67% active. AID 602261. P49327;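 active = compounds whose normalised, plate-corrected inhibition of enzyme fluorescence in the single-dose primary screen is 50% or more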;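 note: 0% = DMSO with enzyme and 100% = substrate without enzyme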
rCAG RNA binder: r(CAG) repeat RNA binding; TO-PRO-1 dye displacement fluorescence; inhibition, % at 3 µM; 370,000 tested, 1.3% active; AID 651821;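 active = inhibition above the plate cutoff, the mean of all test compounds on that plate plus 3 SD, cut at about 35% in these data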;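 note: 0% = DMSO alone and 100% = 100 µM mitoxantrone as full dye displacement; higher means more dye released from RNA so lower well fluorescence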
NadD inh: inhibitors of Staphylococcus aureus NadD. purified NadD enzyme, colorimetric absorbance read-out. inhibition, % at 20 µM. 360,000 tested, 0.78% active. AID 602399; in the data active = inhibition above about 26%
rCAG bind conf: r(CAG) RNA repeat binding, confirmation; shares compounds with rCAG RNA binder; TO-PRO-1 dye displacement fluorescence; inhibition, % at 3 µM; 4,300 tested, 70% active; AID 652065;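 active = inhibition above a per-plate cutoff, the mean inhibition of sample wells plus 3 SD, cut at about 35% in these data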;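 note: loss of TO-PRO-1 fluorescence as compound displaces dye from 1x1 AA loop RNA; 0% = DMSO only wells and 100% = 100 µM mitoxantrone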
DNA CAG counter: disrupts DNA CAG TO-PRO-1 complex, flagging rCAG hits | shares compounds with rCAG RNA binder | d(CAG) DNA oligo TO-PRO-1 dye displacement, fluorescence | inhibition, % at 3 µM | 4,300 tested, 94% active;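 active = inhibition above its plate's cutoff, the mean test-well inhibition plus 3 SD, cut at about 4.8% in these data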;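 note: 0% = DNA dye mix with DMSO and 100% = 100 µM mitoxantrone; hits displace the dye from DNA and so lower well fluorescence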
* marks the source's active call; other numbers are inactive results; · = no result given. Shown are actives, neighbours in structure and some others; about 4.3% of the full set was active somewhere.

SMILES | GRIN3A LBD mod | FAS TE block | rCAG RNA binder | NadD inh | rCAG bind conf | DNA CAG counter
O=C(O)C1Nc2c(Cl)cc(Cl)c(Cl)c2C2C=CCC12 (configuration not stated) | -3.0 | 19.9 | 31.6 | 24.5 | · | ·
Cc1cc(C(F)(F)F)nc(SCc2ccc(C(=O)O)o2)n1 | 2.1 | -5.3 | 5.7 | -1.6 | · | ·
Cc1cc(-c2nn3c(-c4ccccc4)nnc3s2)c2ccccc2n1 | -0.2 | 8.9 | 5.3 | 0.2 | · | ·
N#Cc1ccc(-c2nc3ccc(Cl)cn3c2Cc2cccc(F)c2)cc1 | · | 23.1 | 8.5 | 3.1 | · | ·
CCC(CO)Nc1cccc2c1S(=O)(=O)N(Cc1cn(Cc3cccc(F)c3)nn1)Cc1ccccc1O2 (configuration not stated) | · | · | 2.4 | · | · | ·
O=C(O)c1cccc(NC(=S)NC(=O)c2ccc3ccccc3c2)c1 | 2.2 | 0.7 | 32.7 | -2.1 | · | ·
Cc1cccc(S(=O)(=O)c2c(N)n(/N=C/c3ccccc3)c3nc4ccccc4nc23)c1 | 1.8 | 25.2 | 6.8 | 1.5 | · | ·
CC(OC(=O)c1ccc(NS(=O)(=O)c2ccc3[nH]c(=O)[nH]c3c2)cc1)C(=O)Nc1ccc(Cl)cc1 (configuration not stated) | 15.1* | 22.7 | 42.8* | 6.9 | 27.6 | 12.7*
COc1cccc(NC(=S)N(Cc2ccc(Cl)cc2)Cc2ccc(C(=O)O)cc2)c1 | -32.7 | -1.8 | 53.5* | -1.0 | 41.7* | 11.0*
O=C(OCC(=O)N1N=C(c2ccc(Cl)cc2)CC1c1ccco1)c1ccco1 (configuration not stated) | 0.0 | 27.5 | -4.0 | 1.7 | · | ·
Cc1c(CCC(=O)O)c(=O)oc2cc3occ(-c4ccc(Br)cc4)c3cc12 | -0.2 | 6.8 | 36.9* | 3.8 | 62.5* | 23.7*
S=c1[nH]nc(COc2ccccc2)n1/N=C/c1ccc(Cl)cc1 | -4.0 | 9.2 | 44.0* | 12.1 | 30.2 | 7.4*
CCOC(=O)[C@]12CCCC=C1N(Cc1ccc(OC)cc1)C(=O)[C@@H]2CC(=O)N1CCSCC1 | · | · | 0.0 | · | · | ·
CCOc1ccccc1-c1noc(CCC(=O)Nc2cccnc2)n1 | 1.3 | -2.5 | -4.5 | -5.6 | · | ·
O=C(O)COc1ccccc1/C=N/NC(=O)CSc1nc2ccccc2n1Cc1ccccc1 | -2.7 | -1.1 | 45.1* | 7.1 | 54.6* | 16.5*
CC(C)(C)C(=O)NC1CCCCN(Cc2cccc(Cl)c2)C1=O (configuration not stated) | · | · | 0.5 | · | · | ·
CCCC(NC(=O)CCc1c(C)c2cc3c(-c4ccccc4)coc3cc2oc1=O)C(=O)O (configuration not stated) | 0.9 | 2.2 | 36.3* | 4.1 | 40.6* | 10.9*
N#Cc1c(-c2cccc(Br)c2)cc(-c2ccco2)[nH]c1=O | -18.3 | -7.9 | 51.3* | 13.5 | 44.7* | 16.3*
Cc1ccc(-n2c(Cc3cccs3)nnc2SCc2ccc([N+](=O)[O-])cc2)cc1 | · | · | 2.7 | · | · | ·
CC(C)(C)NC(=O)CN(c1cccc([N+](=O)[O-])c1)S(=O)(=O)c1ccccc1 | -1.4 | 4.0 | -2.0 | -2.8 | · | ·
Nc1ccn([C@@H]2O[C@H](C(=O)NCC(=O)N3CCOCC3)[C@@H](O)[C@H]2O)c(=O)n1 | · | · | 0.4 | · | · | ·
Cc1ccccc1OCC(=O)NNC(=S)NC(=O)c1ccccc1[N+](=O)[O-] | -1.2 | -9.6 | 32.4 | -1.1 | · | ·
COc1ccccc1CCC(=O)Nc1ccc(S(=O)(=O)Nc2nccs2)cc1 | -3.4 | -6.8 | 36.9* | -7.9 | 27.5 | 9.2*
O=C(O)COc1ccc(/C=C/c2ccc3cccc([N+](=O)[O-])c3n2)cc1 | 18.4* | -7.3 | 37.2* | 3.7 | 27.1 | 8.4*
CCC(=O)Nc1ccc2c(c1)C(=O)N(C)[C@@H]1CC[C@@H](CC(=O)NCCN3CCCCC3)O[C@H]1CO2 | · | · | 4.8 | · | · | ·
SMILES | GRIN3A LBD mod | FAS TE block | rCAG RNA binder | NadD inh | rCAG bind conf | DNA CAG counter
CC(C)C(=O)N(c1cc2sc(=O)oc2c2ccccc12)S(=O)(=O)c1cccs1 | -2.8 | 24.2 | 77.5* | -1.0 | 48.0* | 22.5*
CCc1ccc(-n2c(=S)sc3c(=O)n(-c4ccccc4)c(SCC(=O)O)nc32)cc1 | 2.1 | 1.6 | 41.5* | -1.2 | 32.0 | 6.9*
CC(=O)Nc1ccc(S(=O)(=O)NNC(=O)c2cc3c4ccccc4n(C)c3s2)cc1 | -3.3 | 2.4 | 35.5* | 14.1 | 31.5 | 15.9*
CCOC(=O)c1c(/N=C/c2cc([N+](=O)[O-])ccc2O)sc(C)c1C | -1.5 | -9.7 | 64.9* | -0.2 | 8.8 | 7.2*
O=C(CSc1nnc(SCc2ccccc2Cl)s1)N/N=C/c1ccc(C(=O)O)cc1 | -2.2 | 9.4 | 49.2* | 3.5 | 60.4* | 17.3*
COc1cccc(/C=N/NC(=O)c2cccc([N+](=O)[O-])c2)c1OS(=O)(=O)c1ccccc1 | -5.6 | 24.7 | 6.0 | -1.0 | · | ·
CCOC(=O)c1c(N2C(=O)Nc3ccccc3N2O)sc2c1CCCCC2 | -0.1 | -12.1 | 26.9 | 2.0 | · | ·
CC1(C)OC(C)(C)C(=N/O)/C1=N\N | · | · | 1.4 | · | · | ·
COC(=O)[C@]12C[C@H](CC(=O)NCc3ccccc3)C(=O)N(Cc3ccc(Cl)cc3Cl)C1=C[C@H](C(C)(C)C)O[C@@H]2C | · | · | 2.8 | · | · | ·
CCOC(=O)[C@]12CCCC3=C1N(CCC3)C(=O)[C@@H](CC(=O)N1CCN(C(=O)c3ccco3)CC1)C2 | · | · | 3.9 | · | · | ·
CCCCNC(=O)c1onc(CSc2ccccc2)c1C(=O)O | 1.9 | -8.4 | 11.3 | -1.2 | · | ·
Nc1c(C(=O)Nc2ccc(F)cc2)sc2nc(-c3ccco3)ccc12 | 5.2 | 5.0 | 34.9* | 25.8 | 55.3* | 25.9*
O=C(Nc1ccc2c(c1)CCC2)c1ccccc1Br | -0.6 | -0.6 | 2.4 | 3.2 | · | ·
N#CC1=C(N)OC2=C(CC/C2=C\c2ccccc2Cl)C1c1ccccc1Cl (configuration not stated) | 2.4 | -3.5 | 2.9 | 15.7 | · | ·
CCNC(=O)N1CCN(c2ccc(N3CCN(Cc4ccccc4)[C@@H](C)C3)c(C)c2)[C@@H](C)C1 | · | · | 1.6 | · | · | ·
Cn1c(N)c(C(=O)N/N=C/c2ccccc2)sc1=S | 32.8* | 3.0 | 42.6* | 0.8 | 21.4 | 7.8*
[O-][n+]1onc2c1CCc1c-2nc(-c2ccccc2)n1OCc1ccccc1 | 0.1 | 5.2 | 0.0 | 2.7 | · | ·
O=C(O)C(=Cc1ccc([N+](=O)[O-])cc1)c1ccccc1 | · | · | 0.7 | · | · | ·
S=c1[nH]nc(COc2ccccc2)n1/N=C/c1ccc(Br)s1 | -4.1 | 8.8 | 43.8* | 7.1 | 32.8 | 8.1*
CSc1ccc(/C=C(\C(=O)O)c2ccc(S(=O)(=O)N3CCCC3)s2)cc1 | -1.6 | -1.0 | 39.1* | -0.5 | 31.7 | 10.5*
